Each structure is given as a SMILES string. Results filed as inconclusive are left out. Activity calls are given as the source filed them. The call rests on the fitted dose curve; in most records, active means well fitted inhibition curve with a large enough effect; inconclusive means small, poorly fitted or top-dose-only effect; inactive means flat fitted curve, though single readings scatter.

Data on one compound can be found in PubChem BioAssay AID504433 (National Center for Advancing Translational Sciences (NCATS), 2011).

This assay in a line: Secondary Assay for lipid storage modulators: Cytotoxcity for probe SAR round 2. The note with it: Drosophila S3 cells viability, CellTiter-Glo ATP luminescence, 24 h; series mostly up to 46.1 µM. The text has this:
NIH Molecular Libraries Probe Production Centers Network [MLPCN] NIH Chemical Genomics Center [NCGC] MLPCN Grant: 1 R03 MH085686-01 Assay Submitter (PI): Beller, Mathias; Max-Planck-Institut fur Biophysikalische Chemie, Germany. NCGC Assay Overview: Storing lipids as a reservoir for energy or the anabolism of elementary metabolites is a common feature of probably all cells and is conserved from bacteria to humans. The universal cellular lipid storage organelle is the so-called lipid storage droplet (LD). Although ubiquitous, LDs share a simple structure composed of a hydrophobic core that harbors the storage lipids, which is shielded by a droplet-specific phospholipid monolayer to which proteins are attached. The current model of LD biogenesis involves an incorporation of the lipid core into the membrane leaflets of the endoplasmic reticulum (ER) followed by a subsequent budding-like maturation of a LD, which ultimately pinches off. Once released, LD volume can increase by localized lipogenesis or fusion of existing droplet. Storage lipids are re-mobilized enzymatically by lipase activity. […]
Assay Protocol Summary: Cytotoxcity assay was performed with embryonic Drosophila S3 cells (Bloomington Drosophila Genomics Resource Center [DGRC]). […] Luminescence was detected on the Perkin Elmer ViewLux.
(In general: In ATP-based viability assays light output follows the ATP content of the culture.)

Take `CCC/C=C/C/C=C/C=C/C=N/NN=O`: the call was inactive.
